# Experimental data taken from PubChem BioAssay.
# Activity calls are given as the source filed them.
# Assays:
# [1] = system: Plasmodium falciparum Sir2 (PF13_0152, Sir2A); experiment: pfSir2 binders on small-molecule microarrays, primary screen, biochemical, small-molecule microarray, 635 nm fluorescence (AID 1098); conditions: small-molecule microarray binding, fluorescence 635 nm; higher = more signal;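 note: score merges spot fluorescence intensity with its signal-to-noise ratio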
# [2] = small-molecule microarray binders of probe aDKK1, primary screen, biochemical, biotinylated probe, 635/667 nm fluorescence (AID 1099); conditions: higher = more signal;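 note: score merges 667nm spot fluorescence with signal to noise across triplicate slides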
# [3] = small-molecule microarray binders of probe aCHRDL2, primary screen, biochemical, biotinylated probe, 635/667 nm fluorescence (AID 1100); conditions: higher = more signal
# [4] = splicing luciferase reporter signal modulators, primary screen, spliceosome inhibition project, cell-based, HEK293, splice +/- reporter (AID 1101); conditions: luminescence, 24 h, higher = more signal, called active from +8 up or from −8 down;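 note: HEK293 cells carrying a splicing-competent luciferase reporter gene; test concentration not given here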
# [5] = target: Fibroblast growth factor 10 (Homo sapiens) (UniProt O15520); experiment: FGF10 binders on small-molecule microarrays, primary screen, biochemical, small-molecule microarray, 635 nm fluorescence (AID 1102); conditions: FGF10 binding, fluorescence 635 nm, higher = more signal
# Chain of Fibroblast growth factor 10 (Homo sapiens) (O15520 whole entry, looked up): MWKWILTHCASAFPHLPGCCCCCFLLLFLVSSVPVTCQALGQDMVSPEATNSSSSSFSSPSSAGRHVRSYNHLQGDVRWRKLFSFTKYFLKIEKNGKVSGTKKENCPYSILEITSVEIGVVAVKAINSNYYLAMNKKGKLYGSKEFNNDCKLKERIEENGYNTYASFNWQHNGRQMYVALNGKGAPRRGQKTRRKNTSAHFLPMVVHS
# [6] = system: glycogen synthase kinase-3 (GSK3A per assay name; protocol says GSK3B); experiment: GSK3 binders on small-molecule microarrays, primary screen, biochemical, small-molecule microarray, 635 nm fluorescence, GSK3A (AID 1103); conditions: small-molecule microarray binding, fluorescence 635 nm; higher = more signal; note: the record names both GSK3A and GSK3B
# [7] = target: Epidermal growth factor receptor (Homo sapiens) (UniProt P00533); experiment: EGFR binders on small-molecule microarrays, primary screen, biochemical, small-molecule microarray, 635 nm fluorescence (AID 1104); conditions: EGFR binding, higher = more signal;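 note: score merges 667 nm emission intensity with spot signal to noise over triplicate slides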
# Chain of Epidermal growth factor receptor (Homo sapiens) (P00533 whole entry, looked up): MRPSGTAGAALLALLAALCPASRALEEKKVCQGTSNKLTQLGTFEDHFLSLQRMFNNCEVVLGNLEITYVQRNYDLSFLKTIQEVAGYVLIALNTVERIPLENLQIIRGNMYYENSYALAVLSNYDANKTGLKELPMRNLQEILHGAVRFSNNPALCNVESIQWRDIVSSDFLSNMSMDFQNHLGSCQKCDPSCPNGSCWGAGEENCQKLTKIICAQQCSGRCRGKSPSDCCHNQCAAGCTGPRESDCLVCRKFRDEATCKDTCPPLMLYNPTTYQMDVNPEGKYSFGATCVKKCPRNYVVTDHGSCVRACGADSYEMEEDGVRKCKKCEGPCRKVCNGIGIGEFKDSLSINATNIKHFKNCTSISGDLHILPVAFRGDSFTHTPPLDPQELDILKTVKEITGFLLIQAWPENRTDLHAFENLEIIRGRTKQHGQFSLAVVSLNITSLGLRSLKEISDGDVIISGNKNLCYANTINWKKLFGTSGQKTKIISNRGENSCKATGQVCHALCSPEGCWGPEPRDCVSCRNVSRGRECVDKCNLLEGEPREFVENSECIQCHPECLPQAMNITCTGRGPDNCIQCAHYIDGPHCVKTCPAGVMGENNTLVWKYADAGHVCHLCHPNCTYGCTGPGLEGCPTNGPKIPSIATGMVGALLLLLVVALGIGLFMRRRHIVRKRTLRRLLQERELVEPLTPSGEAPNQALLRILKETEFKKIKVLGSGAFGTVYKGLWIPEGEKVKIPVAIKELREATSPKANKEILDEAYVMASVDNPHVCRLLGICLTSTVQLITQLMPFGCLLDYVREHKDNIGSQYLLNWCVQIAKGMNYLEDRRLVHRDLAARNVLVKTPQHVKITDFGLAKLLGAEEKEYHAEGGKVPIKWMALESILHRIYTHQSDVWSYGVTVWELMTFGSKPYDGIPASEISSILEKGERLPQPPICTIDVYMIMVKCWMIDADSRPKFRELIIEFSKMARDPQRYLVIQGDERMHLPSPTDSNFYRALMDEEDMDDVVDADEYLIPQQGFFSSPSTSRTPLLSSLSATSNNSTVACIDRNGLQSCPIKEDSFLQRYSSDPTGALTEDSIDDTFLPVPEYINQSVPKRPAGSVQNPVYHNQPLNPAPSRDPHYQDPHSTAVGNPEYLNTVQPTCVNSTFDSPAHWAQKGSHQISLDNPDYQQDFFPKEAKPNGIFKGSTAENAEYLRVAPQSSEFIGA
# [8] = target: Follistatin-related protein 3 (Homo sapiens) (UniProt O95633); experiment: FSTL3 binders on small-molecule microarrays, primary screen, biochemical, small-molecule microarray, 635 nm fluorescence (AID 1105); conditions: FSTL3 binding, higher = more signal;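 note: score merges emission near 667 nm and signal to noise per printed spot across three slides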
# Chain of Follistatin-related protein 3 (Homo sapiens) (O95633 whole entry, looked up): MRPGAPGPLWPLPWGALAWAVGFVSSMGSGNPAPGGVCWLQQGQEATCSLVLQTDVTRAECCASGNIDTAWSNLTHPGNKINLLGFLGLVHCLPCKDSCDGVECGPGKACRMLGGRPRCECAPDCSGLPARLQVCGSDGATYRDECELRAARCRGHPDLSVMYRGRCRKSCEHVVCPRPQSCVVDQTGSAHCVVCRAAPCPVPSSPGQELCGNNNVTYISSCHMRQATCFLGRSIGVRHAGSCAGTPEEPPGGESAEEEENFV
# [9] = target: Dickkopf-related protein 1 (Homo sapiens) (UniProt O94907); experiment: DKK1 binders on small-molecule microarrays, primary screen, biochemical, small-molecule microarray, 635 nm fluorescence scan (AID 1106); conditions: DKK1 binding, higher = more signal;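 note: score merges emission near 667 nm with signal to noise over three replicate slides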
# Chain of Dickkopf-related protein 1 (Homo sapiens) (O94907 whole entry, looked up): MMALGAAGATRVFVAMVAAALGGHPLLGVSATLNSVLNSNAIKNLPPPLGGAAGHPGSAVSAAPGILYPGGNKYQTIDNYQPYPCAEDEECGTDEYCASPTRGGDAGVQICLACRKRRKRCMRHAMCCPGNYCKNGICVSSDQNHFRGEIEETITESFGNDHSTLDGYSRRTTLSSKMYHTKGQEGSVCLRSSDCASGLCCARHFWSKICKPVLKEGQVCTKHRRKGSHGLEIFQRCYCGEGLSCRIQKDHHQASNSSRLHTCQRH
# [10] = system: Inhibin beta A chain (activin A); experiment: INHBA (activin A) binders on microarrays, primary screen, biochemical, small-molecule microarray, 635 nm fluorescence scan (AID 1107); conditions: small-molecule microarray binding, higher = more signal;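 note: mouse activin A protein probed at 4.33 µg/mL on printed slides; score merges bound-protein fluorescence near 667 nm with spot signal-to-noise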
# [11] = system: Human papillomavirus type 1a protein E7 (residues 44-93); experiment: HPV1a E7 fragment binders on microarrays, primary screen, biochemical, small-molecule microarray, residues 44-93, 635 nm fluorescence (AID 1108); conditions: small-molecule microarray binding, fluorescence 635 nm; higher = more signal;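 note: E7 fragment applied at 1 µg/mL in TBST for 1 h at 4 C; score combines spot fluorescence with its signal to noise ratio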
# [12] = modulators of HCV replicon luciferase signal, primary screen, HCV replication inhibitor project, Huh7 cells, luciferase reporter (AID 1109); conditions: 48 h, higher = more signal;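 note: huh7 hepatoma cells harbouring a luciferase neomycin HCV replicon reporter; luciferase luminescence as measure of HCV replicon replication; test concentration not given here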
# [13] = target: Left-right determination factor 2 (Homo sapiens) (UniProt O00292); experiment: LEFTY2 binders on small-molecule microarrays, primary screen, biochemical, small-molecule microarray, 635 nm fluorescence scan (AID 1110); conditions: LEFTY2 binding, higher = more signal
# Chain of Left-right determination factor 2 (Homo sapiens) (O00292 whole entry, looked up): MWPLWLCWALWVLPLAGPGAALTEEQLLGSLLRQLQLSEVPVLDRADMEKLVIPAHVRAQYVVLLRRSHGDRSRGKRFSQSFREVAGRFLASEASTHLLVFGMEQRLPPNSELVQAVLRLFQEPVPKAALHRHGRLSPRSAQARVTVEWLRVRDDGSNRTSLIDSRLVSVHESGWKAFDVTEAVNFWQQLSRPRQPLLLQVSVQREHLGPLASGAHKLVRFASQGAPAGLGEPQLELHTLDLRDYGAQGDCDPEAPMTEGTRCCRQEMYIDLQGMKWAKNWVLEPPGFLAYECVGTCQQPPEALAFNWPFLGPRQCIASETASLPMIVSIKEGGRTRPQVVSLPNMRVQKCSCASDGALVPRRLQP
# [14] = target: Calmodulin-1 (Homo sapiens) (UniProt P0DP23); experiment: CALM1 binders on microarrays, EGTA buffer, profiling panel, biochemical, small-molecule microarray, Cy5-labelled CALM1 (AID 1111); conditions: Cy5-CALM1 binding fluorescence, higher = more signal;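 note: labelled calmodulin applied in Tris saline Tween buffer holding calcium plus EGTA and DTT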
# [15] = target: Calmodulin-1 (Homo sapiens) (UniProt P0DP23); experiment: calcium-bound CALM1 binders on microarrays, profiling panel, artefact control for SMM control-protein annotation, biochemical, small-molecule microarray, Cy5-labelled CALM1, plus calcium (AID 1112); conditions: Cy5-CALM1 binding fluorescence, higher = more signal;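 note: score merges spot fluorescence with signal to noise from triplicate slides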
# [16] = small-molecule microarray binders of probe aWnt5a, primary screen, biochemical, biotinylated probe, 635/667 nm fluorescence (AID 1113); conditions: higher = more signal;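 note: score merges 667 nm fluorescence intensity with signal-to-noise per printed feature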
# [17] = small-molecule microarray binders of probe aShh, primary screen, biochemical, biotinylated probe, 635/667 nm fluorescence (AID 1114); conditions: higher = more signal;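 note: probe is biotin-labelled aShh protein from a stem cell growth factor screen; measures binding of labelled protein to compounds printed on the slide; score merges feature fluorescence at 667 nm with signal-to-noise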
# [18] = small-molecule microarray binders of probe aNog, primary screen, biochemical, biotinylated probe, 635/667 nm fluorescence (AID 1115); conditions: higher = more signal;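 note: probe is biotinylated aNog protein used at 0.15 µg/mL for 1 h at 4 C; z-score combines 667 nm fluorescence of each spot with its signal to noise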
# [19] = target: Torsin-1A-interacting protein 1 (Homo sapiens) (UniProt Q5JTV8); experiment: LAP1 binders from COS7 cell lysate, primary screen, small-molecule microarray, 635/667 nm fluorescence (AID 1116); conditions: COS7-hLAP1 lysate binding, 635 nm fluorescence, higher = more signal
# Chain of Torsin-1A-interacting protein 1 (Homo sapiens) (Q5JTV8 whole entry, looked up): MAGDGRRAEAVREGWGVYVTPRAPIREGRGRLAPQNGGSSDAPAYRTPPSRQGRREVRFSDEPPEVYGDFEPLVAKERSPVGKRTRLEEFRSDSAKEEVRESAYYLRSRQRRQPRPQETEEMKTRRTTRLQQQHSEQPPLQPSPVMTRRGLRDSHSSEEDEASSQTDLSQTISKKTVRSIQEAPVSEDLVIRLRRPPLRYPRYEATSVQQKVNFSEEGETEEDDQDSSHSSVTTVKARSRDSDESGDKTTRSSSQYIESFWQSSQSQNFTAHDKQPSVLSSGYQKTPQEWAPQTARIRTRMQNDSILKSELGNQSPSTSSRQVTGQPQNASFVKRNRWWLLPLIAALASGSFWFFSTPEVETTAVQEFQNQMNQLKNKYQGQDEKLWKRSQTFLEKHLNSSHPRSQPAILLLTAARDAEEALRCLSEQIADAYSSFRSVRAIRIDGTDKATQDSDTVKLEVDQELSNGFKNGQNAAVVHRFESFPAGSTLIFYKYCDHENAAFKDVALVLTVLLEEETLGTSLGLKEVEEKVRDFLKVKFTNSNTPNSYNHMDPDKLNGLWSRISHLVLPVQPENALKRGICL
# [20] = target: Alpha-bungarotoxin (Bungarus multicinctus) (UniProt P60615); experiment: alpha-bungarotoxin binders on microarray, profiling panel, artefact control for SMM control protein annotation, biochemical, small-molecule microarray, Alexa647 label, 635/667 nm fluorescence (AID 1117); conditions: alpha-BTX-A647 binding fluorescence, higher = more signal
# Chain of Alpha-bungarotoxin (Bungarus multicinctus) (P60615 whole entry, looked up): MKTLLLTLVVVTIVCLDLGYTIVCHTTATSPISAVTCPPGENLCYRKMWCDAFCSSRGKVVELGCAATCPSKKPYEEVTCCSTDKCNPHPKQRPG
SMILES,composite z-score [1],composite z-score [2],composite z-score [3],z-score [4],composite z-score [5],composite z-score [6],composite z-score [7],composite z-score [8],composite z-score [9],composite z-score [10],composite z-score [11],z-score [12],composite z-score [13],composite z-score [14],composite z-score [15],composite z-score [16],composite z-score [17],composite z-score [18],composite z-score [19],composite z-score [20]
CCOC(=O)C1=CC[C@@H](c2ccc(F)cc2)N(S(=O)(=O)c2ccc(C)cc2)[C@H]1c1ccc([N+](=O)[O-])cc1,0.681,0.0684,0.373,-0.689 (inactive),0.914,0.988,-0.24,0.485,-0.453,0.537,1.34,-1.05,-0.248,1.56,-0.171,0.0323,-0.138,-0.158,0.341,0.937
C=CC[C@@]12N=C(c3ccc(OCCCO)cc3)O[C@@H]1c1ccccc1N(Cc1ccccc1)C2=O,1.55,1.36,1.08,-1.37 (inactive),1.26,1.34,0.657,1.48,0.904,1.12,0.598,-2.27,0.657,0.792,0.355,0.127,-0.114,1.1,1.16,0.858
C[C@H]1C2[C@H](Cc3ccccc3)NC(=O)[C@]23C(=O)NCC(=O)N2CCC[C@H]2C(=O)NC/C=C\C/C=C/C3[C@@H]2O[C@]12C (stereo not given in full),1,-0.22,-0.6,0.0829 (inactive),0.269,-0.0567,0.136,0.201,0.376,1.43,-0.8,0.288,0.245,-0.549,-0.698,-0.0417,-0.2,-0.28,-0.177,-0.246
O=C(NCC(F)(F)F)[C@@H]1c2ccccc2C(=O)N(CC23CC4CC(CC(C4)C2)C3)[C@H]1c1ccc(CO)cc1,0.586,-0.0677,-0.217,-1.32 (inactive),0.75,0.804,0.169,0.858,0.26,0.47,1.02,-1.83,0.355,0.579,-0.715,-0.0398,0.136,-0.222,0.613,-0.523
NC(=O)N1C(=O)C2C(C1=O)C1C=C(CCCO)C2C(c2ccc(CN3CCCC3)cc2)N1Cc1cccc(OC(F)(F)F)c1 (stereo not given),0.488,0.084,0.263,-0.443 (inactive),0.374,0.686,0.634,0.719,0.723,1.59,0.433,-3.48,0.565,0.011,-0.202,-0.104,0.296,0.429,-0.226,0.546
CC(C)C(=C=CC[C@@H](O)c1cccc(OCCO)c1)CCO,0.725,0.0614,0.111,-0.87 (inactive),1.51,-0.615,-0.554,0.457,0.137,0.677,0.217,0.13,0.0381,-0.203,-0.136,-0.154,-0.229,-0.273,0.393,-0.529
CC(c1ccccc1)C(O)C1C=CC2C(=O)N(c3ccccc3)C(=O)C2N1Nc1ccc(C#N)cc1 (stereo not given),1.27,0.0897,0.582,-0.44 (inactive),0.975,1.32,0.702,1.48,-0.163,0.251,1.41,-0.354,0.8,1.52,0.253,0.216,0.156,1.45,1.8,1.39
C#CCN=C(N)N,0.271,0.0623,-0.534,0.422 (inactive),0.528,0.605,0.527,0.918,0.861,0.548,0.69,-0.613,1.11,-0.617,-0.736,-0.131,-0.0813,-0.226,0.622,0.0757
NC(=O)NCC#Cc1ccc2c(c1)[C@]1(C(=O)N2)[C@H](C(=O)N2CCCCCCC2)[C@H]2C(=O)O[C@H](c3ccccc3)[C@H](c3ccccc3)N2[C@@H]1c1ccc(O)cc1,1.63,2.7,1.47,-0.15 (inactive),1.4,0.919,1.27,1.51,1.63,1.49,0.0787,-1.13,0.953,2.38,0.509,0.754,1.54,2.78,2.19,2.01
